Screening data: PubChem BioAssay, several laboratories
A selection: hits, their analogues and other compounds. The true share with any hit is near 3%.
BioA inh – BioA (M. tuberculosis) enzyme inhibition; purified M. tuberculosis BioA enzyme, plate reader; inhibition, % at 9.99 µM; 360,000 compounds, 0.096% hits; AID 602481; in the data active = inhibition above about 40%; inconclusive = no clear call, values can overlap the other calls
FBA Mtb inh – Mtb fructose-bisphosphate aldolase inhibition; P9WQA3; purified M. tuberculosis FBA, fluorescence read-out; inhibition, % at 1 µM; 360,000 compounds, 2.3% hits; AID 588726; in the data active = inhibition above about 27%;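 note: 0% = vehicle and 100% = reference inhibitor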
FadD28 FP inh – inhibitors of Mycobacterium tuberculosis FadD28 bisubstrate binding. 360,000 compounds, 0.22% hits. FadD28 bisubstrate probe binding, fluorescence polarization. inhibition, % at 12.5 µM; in the data active = inhibition above about 8.5%, passing the limit was not always enough; inconclusive = no clear call, values can overlap the other calls
GDH-TPI inh – counter-screen for M. tuberculosis FBA inhibitors: GDH-TPI coupled enzymes; inhibition, % at 4.8 µM; AID 588335; GDH-TPI coupled enzyme counterscreen, NADH absorbance; 360,000 compounds, 1.2% hits; in the data active = inhibition above about 30%;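 note: 0% = DMSO wells and 100% = wells lacking the enzyme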
Rv3671c protease – Rv3671c (M. tuberculosis) protease inhibition. P9WHR9. inhibition, % at 5.96 µM. 320,000 compounds, 0.048% hits; in the data active = inhibition above about 38%;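 note: extracellular domain of Rv3671c used as enzyme; 0% = enzyme with DMSO and 100% = no enzyme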
Target sequence (P9WHR9 whole entry, looked up, the tested form may be a part): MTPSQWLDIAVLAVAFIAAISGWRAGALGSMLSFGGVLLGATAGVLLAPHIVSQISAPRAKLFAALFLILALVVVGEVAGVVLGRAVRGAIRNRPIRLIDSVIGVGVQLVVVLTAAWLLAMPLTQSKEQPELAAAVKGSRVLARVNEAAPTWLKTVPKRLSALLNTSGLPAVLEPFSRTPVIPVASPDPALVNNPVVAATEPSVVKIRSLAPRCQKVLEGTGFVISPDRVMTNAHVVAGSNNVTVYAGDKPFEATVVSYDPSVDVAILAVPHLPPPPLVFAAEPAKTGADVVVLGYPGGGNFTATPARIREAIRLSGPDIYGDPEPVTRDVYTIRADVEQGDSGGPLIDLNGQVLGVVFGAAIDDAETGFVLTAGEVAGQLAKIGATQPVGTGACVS
An asterisk follows results filed as active; ? = inconclusive; nt = no result shown; + = active, no number.

SMILES | BioA inh | FBA Mtb inh | FadD28 FP inh | GDH-TPI inh | Rv3671c protease
Cc1ccccc1-c1ccc(C=Nc2c(C)n(C)n(-c3ccccc3)c2=O)o1 | 2 | -11 | -3 | 33* | 4
C[C@H](CO)N1C[C@H](C)[C@H](CN(C)Cc2cccc(F)c2)Oc2ncc(-c3ccccc3F)cc2C1=O | 4 | nt | nt | nt | nt
O=C1c2ccccc2C(=O)c2c(O)c(O)cc(O)c21 | -4 | 3 | 47* | 17 | 6
COC(=O)c1nccnc1N | nt | 146* | -4 | -2 | nt
COc1cc(/C=C2/CC/C(=C/c3ccc(O)c(OC)c3)C2=O)ccc1O | nt | -9 | -1 | 39* | -31
CCOC(=O)c1[nH]c2ccc(OC)cc2c1NS(=O)(=O)c1ccc(OC)cc1OC | -3 | 20 | -4 | 10 | 7
COc1ccc(-c2nc3ccc(C)cn3c2NCc2ccccc2)cc1SC1CCCCC1 | -4 | 25 | -1 | 13 | 6
Cc1c(CC(=O)O)c(=O)oc2c(C)c(OCc3nn[nH]n3)ccc12 | nt | 147* | -4 | 30 | 10
COC(=O)C(C(=O)OC)=C(/C=C/N(C)C)N(C)C | 1 | -6 | -2 | 38* | -1
Cc1cc(N/N=C/c2ccc(F)cc2)nc(-n2nc(C)cc2C)n1 | -3 | 17 | -1 | 11 | -1
CCN1[C@@H]2Cn3c(ccc(-c4cccc(F)c4)c3=O)[C@H]1[C@@H](C(=O)NCC1CC1)[C@@H]2CO | 0 | nt | nt | nt | nt
Cc1noc(C)c1NC(=O)Nc1ccc2c(c1)C(=O)N([C@@H](C)CO)C[C@H](C)[C@@H](CN(C)Cc1ccc(-c3ccccc3)cc1)O2 | -3 | nt | nt | nt | nt
COc1ccc(/C=N\N=C2/SC(CC(=O)O)C(=O)N2c2ccc(O)cc2)cc1OC (stereo unspecified) | nt | 0 | -1 | 44* | -2
CCOC(=O)c1nn(-c2ccc3c(c2)CCN3C(C)=O)cc1O | 0 | + | -2 | 26 | -17
CC(C)(C)NC(=O)CSc1nc(-c2ccccc2)c(-c2ccccc2)[nH]1 | -2 | 7 | 0 | 8 | 6
C[C@@H]1CCCCO[C@@H](CN(C)C(=O)CCC(F)(F)F)[C@@H](C)CN([C@H](C)CO)C(=O)c2cc(NC(=O)CCCCCC(=O)Nc3ccccc3N)ccc2O1 | 2 | nt | nt | nt | nt
COC(=O)c1c(-c2ccc(OC)cc2)oc2ccccc12 | -1 | 134* | -2 | 18 | -16
COc1ccc(CN(C)CC(O)COc2ccc(C(=O)c3ccccc3)cc2)c(OC)c1OC (stereo unspecified) | nt | 0 | -3 | 10 | 2
COCCOC(=O)c1c(N)n(Cc2ccco2)c2nc3ccccc3nc12 | -6 | 150* | 0 | 30 | 1
C[C@H]1CN([C@@H](C)CO)S(=O)(=O)c2ccc(C3=CCCC3)cc2O[C@H]1CN(C)C(=O)c1cccnc1 | 1 | nt | nt | nt | nt
CC(C)(C)C(=O)Nc1ccc(/C=C/C(=O)c2ccco2)cc1 | 0 | 2 | -3 | 49* | 4
COc1ccccc1NC(=O)Cn1cnc2c(oc3nc4c(cc32)CCCC4)c1=O | 0 | 1 | 25* | 10 | -2
CCN(CC)c1ccc(C=C2C(=O)NC(=S)NC2=O)cc1 | 1 | 0 | -3 | 19 | -4
COc1cccc(S(=O)(=O)N[C@H]2C=C[C@@H](CC(=O)NC3CCC3)O[C@H]2CO)c1 | 1 | nt | nt | nt | nt
Cc1cc(C)c(Nc2cc(S(=O)(=O)O)c(N)c3c2C(=O)c2ccccc2C3=O)c(C)c1 | nt | -3 | 64* | 11 | 44*
SMILES | BioA inh | FBA Mtb inh | FadD28 FP inh | GDH-TPI inh | Rv3671c protease
Cn1cnc(CCNC(=O)C[C@@H]2CC[C@@H]3[C@H](COC[C@H](O)CN3C(=O)C3CC3)O2)c1 | -2 | nt | nt | nt | nt
CN(Cc1ccccc1)C1=CC(=[N+]2CCCCC2)CC(C)(C)C1 | 3 | -1 | -3 | 68* | 4
Cc1ccc2c(c1)[nH]c1c(=O)n(CCN3CCCCC3)cnc12 | 0 | 9 | -3 | 4 | 1
N#Cc1c(N)c(C#N)c(-c2ccc3c(c2)OCO3)c2c1CCCC2 | -3 | 7 | -1 | 41* | 6
O=C(Cc1ccncc1)NCC[C@@H]1CC[C@@H](NC(=O)C2CCCCC2)[C@@H](CO)O1 | -3 | nt | nt | nt | nt
Cc1cc(-c2ccccc2)[nH]c(=O)c1S(=O)(=O)c1ccccc1 | -2 | 107* | -1 | 27 | -1
O=C1CCCC(O)=C1C=Nc1ccc(O)cc1 | -6 | -6 | -4 | 35* | -1
N=C1/C(=C\c2ccc(SCc3ccccc3)o2)C(=O)N=C2SC(CC(=O)N3CCOCC3)=NN12 | nt | -3 | 0 | 39* | -15
CN(C)CC(=O)N[C@@H]1CC[C@@H](CCn2cc(CN(C)C)nn2)O[C@H]1CO | 3 | nt | nt | nt | nt
C[C@@H]1CN([C@@H](C)CO)S(=O)(=O)c2ccc(C#CC3CC3)cc2O[C@H]1CN(C)C(=O)C1CCCCC1 | 1 | nt | nt | nt | nt
O=C(O)CSCc1nc2scc(-c3ccccc3)c2c(=O)[nH]1 | nt | 1 | -1 | 0 | -1
C[C@H]1CN([C@@H](C)CO)C(=O)c2cc(-c3cccnc3)cnc2O[C@H]1CN(C)C | -1 | nt | nt | nt | nt
Cc1noc(C)c1S(=O)(=O)Nc1ccc2c(c1)CC(=O)N([C@H](C)CO)C[C@@H](C)[C@@H](CN(C)S(=O)(=O)c1cccs1)O2 | 1 | nt | nt | nt | nt
C[C@@H]1CN([C@@H](C)CO)C(=O)c2cc(NC(=O)Nc3ccc4c(c3)OCO4)ccc2O[C@@H]1CN(C)Cc1ccc(C(=O)O)cc1 | 0 | nt | nt | nt | nt
CCOC(=O)C(C)Sc1nc(N2CCOCC2)c2c(c1C#N)CC(C)(C)OC2 (stereo unspecified) | 1 | 2 | -1 | 2 | -3
CCOC(=O)C1CCN(S(=O)(=O)c2cccc(-c3cn4cccnc4n3)c2)CC1 | 2 | + | -4 | 8 | 6
CCc1cc(=O)oc2c3c(cc(OCC(=O)NCCCC(=O)O)c12)OC(C)(C)CC3 | 0 | + | -1 | 11 | 7
CCN1CCN(C(=O)c2cc3c(=O)n4ccccc4nc3s2)CC1 | 2 | 192* | 0 | 18 | 7
C=C1CC(COc2ccc3c(C)c(Cl)c(=O)oc3c2)(c2ccccc2)OC1=O (stereo unspecified) | nt | 121* | -5 | 19 | nt
COC(=O)c1nc2nc(-c3cccs3)cc(C(F)(F)F)n2n1 | -2 | + | -3 | 18 | 5
Cc1ccccc1-n1c(SCC(=O)NCC2CCCO2)nc2c([nH]c3ccccc32)c1=O (stereo unspecified) | 2 | 2 | -1 | 7 | 2
O=C1CCCC/C1=C\Nc1ccc(C(=O)O)c(O)c1 | nt | 6 | 31* | 18 | 2
CCS(=O)(=O)Nc1ccc2c(c1)C(=O)N(C)[C@H]1CC[C@@H](CC(=O)NC)O[C@H]1CO2 | -5 | nt | nt | nt | nt
COc1ccc(C(=O)NCc2ccc(C)cc2)cc1S(=O)(=O)N1CCCc2ccccc21 | -2 | 2 | 9.9* | -2 | -20
N#Cc1nc(COc2ccccc2Cl)oc1NCc1ccco1 | nt | -2 | -2 | -2 | 4
COc1ccc2nc(-c3ccccc3)[nH]c(=O)c2c1 | 0 | -1 | 1 | 22 | nt
CCOC(=O)c1c(N)n(CCCOC(=O)c2ccco2)c2nc3ccccc3nc12 | 1 | + | -2 | 9 | -13
C[C@@H]1CN([C@H](C)CO)C(=O)c2cc(NC(=O)Cc3ccccc3)ccc2O[C@@H](C)CCCCO[C@@H]1CN(C)S(=O)(=O)c1ccccc1 | -4 | nt | nt | nt | nt
CCN1CCN(c2nc(C)nc3c2sc(=S)n3C)CC1 | -1 | -1 | -1 | 35* | nt
Cc1sc(-c2ccccn2)nc1OC(=O)c1ccc(Cl)cc1 | 0 | 1 | -1 | 6 | 2
